Test [1] can be described thus: NCI Yeast Anticancer Drug Screen. Data for the rad50 strain (AID 155).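 Note: 0% = growth of vehicle-only cultures of the same strain.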 To be noted: S. cerevisiae rad50 strain growth inhibition; at 50.0 µM; active compounds read high. The procedure, abridged: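 Relative growth inhibition (compound vs vehicle) was measured in yeast with a defined repair-gene alteration.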
A short description of test [2]: NCI Yeast Anticancer Drug Screen. Data for the mec2-1 strain (AID 157). The conditions noted are these: S. cerevisiae mec2-1 strain, at 50.0 µM, active compounds read high. The procedure, abridged: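 Mutant yeast (mec2-1) grown with compound; growth inhibition relative to vehicle control reported.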
The nature of test [3]: NCI Yeast Anticancer Drug Screen. Data for the sgs1 mgt1 strain (AID 161).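 Note: 0% = growth of cultures given vehicle only.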 To be noted: S. cerevisiae sgs1 mgt1 strain, at 50.0 µM, active compounds read high. The procedure, abridged: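 Yeast cells carrying a defined DNA-repair defect were exposed to test compounds. Growth inhibition was measured relative to vehicle-treated controls.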
A short description of test [4]: NCI Yeast Anticancer Drug Screen. Data for the cln2 rad14 strain (AID 165).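 Note: 0% = growth equal to vehicle treated cultures.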 To be noted: S. cerevisiae cln2 rad14 strain, at 50.0 µM, active compounds read high. The procedure, abridged:
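Readout is yeast growth inhibition versus vehicle-treated controls, using a strain with cln2 and rad14 alterations exposed to compound.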

Test [5] in a line: NCI Yeast Anticancer Drug Screen. Data for the bub3 strain (AID 167). The conditions noted are these: S. cerevisiae bub3 mutant strain, at 50.0 µM, active compounds read high. The procedure, abridged:
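Screening used yeast with an engineered genetic alteration affecting cell cycle control. Compound-exposed cultures were compared with vehicle cultures, and reduced growth was taken as inhibition.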

Test [6] is described as follows: NCI Yeast Anticancer Drug Screen. Data for the mlh1 rad18 strain (AID 175). To be noted: S. cerevisiae mlh1 rad18 strain growth inhibition; at 50.0 µM; active compounds read high. The procedure, abridged:
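Genetically defined yeast (DNA repair-deficient) exposed to compounds; growth inhibition determined relative to vehicle.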

About 79,000 compounds went through this panel and 15% of them were active in at least one assay; those are over-represented in the sample as a whole. A number with no mark means an inactive call. Calls of active or inactive are those of the source. Cut-off read from the data, not from the text of the source: active = growth inhibition above about 70%; inactive = the rest.

These results are taken from PubChem BioAssay (NCI).

`O=C(O)CSSCC(=O)O`: the growth inhibition is -0.15% in test [1]; -16.6% in test [2]; -18.8% in test [3]; 23.1% in test [4]; -10.2% in test [5]; -24.5% in test [6].
For the molecule `CN(C)CCOc1c(Cc2ccccc2)ccc2cccnc12`, the growth inhibition was -1.65% in test [1]; 5.15% in test [2]; 3.05% in test [3]; -2.9% in test [4]; 1% in test [5]; 5.05% in test [6].
As to `CC1(C)C=C(C(=O)ON2C(=O)CCC2=O)C(C)(C)N1O`, the growth inhibition in test [1] was -4.85%; in test [2], -25.9%; in test [3], -14.5%; in test [4], 12.7%; in test [5], -19.1%; in test [6], -16.1%.
For the molecule `Cc1ccc(P(=O)(O)O)c([N+](=O)[O-])c1`, the growth inhibition in test [1] is 5.4%; in test [2], 1.7%; in test [3], -3.65%; in test [4], -7.2%; in test [5], -4.35%; in test [6], 12.9%.
With `O=C(CCN1CCCCC1)c1cc(Cl)ccc1Cl`, the growth inhibition in test [1] is 88.4% (active); in test [2], 68.4%; in test [3], 93.1% (active); in test [4] it was 62.5%; in test [5] it was 91% (active); in test [6] it was 80.2% (active).
For the molecule `O=C1C(N=Nc2ccccc2)Sc2nc3ccccc3n21` (stereo not given), the growth inhibition in test [1] is -16.1%; in test [2], -3.2%; in test [3], 2.85%; in test [4], -52%; in test [5] it was 4.5%; in test [6], -9.1%.
For the molecule `CCN(CC)c1ccc(C(=O)c2ccccc2C(=O)O)c(O)c1`, the growth inhibition is -38.2% in test [1]; -8.75% in test [2]; -27.4% in test [3]; 5.35% in test [4]; -15.8% in test [5]; 5.2% in test [6].
In the case of `CC[O-].CC[O-].O=C([CH-]C(=O)c1ccccc1)CCCCCCC(=O)[CH-]C(=O)c1ccccc1.[Ti+4]`, the growth inhibition in test [1] was -39.5%; in test [2] it was -13.7%; in test [3] it was -33.5%; in test [4], -4.7%; in test [5] it was 4.95%; in test [6], -17.7%.
As for `C=CCOCc1ccc(C(C)(C)CC(C)(C)C)cc1`, the growth inhibition in test [1] is -5.25%; in test [2], 13.5%; in test [3] it was 8.6%; in test [4] it was -75.5%; in test [5], 16.1%; in test [6] it was 15.7%.
For `C=C(C)[C@H]1C[C@@H](O)[C@H]2O[C@@]2(C)C1`, the growth inhibition in test [1] was -8.05%; in test [2], -8.35%; in test [3] it was -25.9%; in test [4], -13.8%; in test [5] it was 0.8%; in test [6] it was -2.85%.
For `CC(=O)Oc1ccccc1C#CC(=O)O`, the growth inhibition was 17.3% in test [1]; 25.6% in test [2]; 34% in test [3]; -1.2% in test [4]; -0.7% in test [5]; 15.4% in test [6].
With `CC(=O)OC1C=C(C=O)C(O)(C=O)C2(C)CCCC(C)(C)C12` (stereo not given), the growth inhibition in test [1] is -20.2%; in test [2], -29.5%; in test [3], -18.6%; in test [4], 7.95%; in test [5] it was 8.65%; in test [6] it was -17.6%.
Turning to `CCOC1C(Br)Cn2c(=O)c3cc4ccccc4cc3c(=O)n2C1C` (stereo not given), the growth inhibition is 61.2% in test [1]; 8.15% in test [2]; 21.6% in test [3]; 44.3% in test [4]; 33.6% in test [5]; 33.2% in test [6].
For `COC(=O)C1CCCCC1C(=O)OC` (stereo not given), the growth inhibition was -11.1% in test [1]; -14% in test [2]; 0.85% in test [3]; -16.6% in test [4]; -5.3% in test [5]; 6% in test [6].
Regarding `C/C([O-])=N\[N+](C)(C)Cc1ccccc1`, the growth inhibition in test [1] is -4.65%; in test [2] it was 0.8%; in test [3], -11.7%; in test [4], -23.4%; in test [5], -6.6%; in test [6], 5.8%.
On to `O=C(O)C1CCN(C(=O)Cc2c3ccccc3cc3ccccc23)CC1`, for which the growth inhibition in test [1] was 20.9%; in test [2], 3.9%; in test [3], -3.45%; in test [4] it was -2.5%; in test [5], -6.85%; in test [6], 22.7%.
`Cc1cc(N=Nc2ccc(O)c3ncccc23)c2ccccc2n1`: the growth inhibition was 9.5% in test [1]; 6.85% in test [2]; 22.8% in test [3]; -4.9% in test [4]; 18% in test [5]; 19.1% in test [6].
With `FC(F)(F)C1(F)C(F)(F)C(F)(F)C(F)(F)C(F)(F)C1(F)F`, the growth inhibition in test [1] was 16.3%; in test [2], -39.1%; in test [3] it was -4.95%; in test [4], -96.2%; in test [5], -24.1%; in test [6] it was 27.9%.
As for `Cc1ccc(C2(C(=O)O)CC2)cc1`, the growth inhibition was -3.2% in test [1]; -25.7% in test [2]; 12.3% in test [3]; 21.4% in test [4]; -13.8% in test [5]; 5.15% in test [6].
Take `CCCCCCC(NC(C)=O)C(=O)O` (stereo not given): the growth inhibition was 3.85% in test [1]; -4.7% in test [2]; 13.9% in test [3]; 6.35% in test [4]; 4.3% in test [5]; 3.5% in test [6].
